# Data taken from ChEMBL document CHEMBL3988442, “University of Dundee, Small-Polar-MMV Screening Library” (2021).
# For some of these results: Potency and affinity values are given separately.
# Tests used:
# Set-up in all cases: scale not given: direction of the effect not stated beside the values
# [1] = molecular target: Protein translocase subunit SecA (Escherichia coli (strain K12)) (UniProt P10408); assay: Assay to Identify E. coli SecA ATPase Inhibitors; assay type: functional; details: 30 µM
# [2] = molecular target: T1, Ubiquitin-activating enzyme e1, putative (Leishmania donovani (strain BPK282A1)) (UniProt E9BSI1); assay: Leishmania donovani Ubiquitin Activating Enzyme (LdE1); assay type: functional; details: 30 µM
# T1 sequence (whole entry): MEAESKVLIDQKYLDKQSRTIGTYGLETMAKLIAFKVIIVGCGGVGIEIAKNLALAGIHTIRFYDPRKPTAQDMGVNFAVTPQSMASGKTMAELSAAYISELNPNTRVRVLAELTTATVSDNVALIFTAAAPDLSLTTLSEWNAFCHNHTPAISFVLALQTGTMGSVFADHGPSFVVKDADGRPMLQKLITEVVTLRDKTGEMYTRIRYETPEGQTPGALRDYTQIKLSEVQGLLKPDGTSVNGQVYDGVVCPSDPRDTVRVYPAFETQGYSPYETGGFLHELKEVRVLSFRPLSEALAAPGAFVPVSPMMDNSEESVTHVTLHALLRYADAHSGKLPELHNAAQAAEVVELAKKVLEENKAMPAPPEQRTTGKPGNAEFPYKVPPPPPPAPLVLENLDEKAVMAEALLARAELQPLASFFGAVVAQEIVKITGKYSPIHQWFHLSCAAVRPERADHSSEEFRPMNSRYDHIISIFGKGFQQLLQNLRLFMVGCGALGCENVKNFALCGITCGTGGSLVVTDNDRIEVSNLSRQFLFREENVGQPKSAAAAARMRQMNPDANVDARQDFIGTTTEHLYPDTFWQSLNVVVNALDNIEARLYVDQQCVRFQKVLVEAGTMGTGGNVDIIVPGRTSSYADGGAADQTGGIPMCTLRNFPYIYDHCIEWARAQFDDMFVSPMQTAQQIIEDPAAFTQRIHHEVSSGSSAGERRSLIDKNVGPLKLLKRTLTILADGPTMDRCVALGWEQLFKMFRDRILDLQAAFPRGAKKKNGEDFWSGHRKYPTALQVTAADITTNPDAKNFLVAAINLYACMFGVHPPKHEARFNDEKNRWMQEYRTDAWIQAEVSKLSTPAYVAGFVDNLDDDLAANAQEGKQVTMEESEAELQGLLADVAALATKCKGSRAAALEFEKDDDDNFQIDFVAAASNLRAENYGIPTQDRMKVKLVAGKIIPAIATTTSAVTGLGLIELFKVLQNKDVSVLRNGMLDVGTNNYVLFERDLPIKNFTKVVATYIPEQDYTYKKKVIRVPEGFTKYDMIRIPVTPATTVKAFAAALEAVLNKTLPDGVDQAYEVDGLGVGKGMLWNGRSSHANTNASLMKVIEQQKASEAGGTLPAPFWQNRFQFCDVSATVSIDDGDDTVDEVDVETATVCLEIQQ
# [3] = molecular target: T2, Aspartate--tRNA(Asp/Asn) ligase (Mycobacterium tuberculosis (strain ATCC 25618 / H37Rv)) (UniProt P9WFW3); assay: Assay for Asp RNA synthetase-1 from Mycobacterium tuberculosis; assay type: functional; details: 30 µM; further: in the data most compounds retested in dose-response had high values
# T2 sequence (whole entry): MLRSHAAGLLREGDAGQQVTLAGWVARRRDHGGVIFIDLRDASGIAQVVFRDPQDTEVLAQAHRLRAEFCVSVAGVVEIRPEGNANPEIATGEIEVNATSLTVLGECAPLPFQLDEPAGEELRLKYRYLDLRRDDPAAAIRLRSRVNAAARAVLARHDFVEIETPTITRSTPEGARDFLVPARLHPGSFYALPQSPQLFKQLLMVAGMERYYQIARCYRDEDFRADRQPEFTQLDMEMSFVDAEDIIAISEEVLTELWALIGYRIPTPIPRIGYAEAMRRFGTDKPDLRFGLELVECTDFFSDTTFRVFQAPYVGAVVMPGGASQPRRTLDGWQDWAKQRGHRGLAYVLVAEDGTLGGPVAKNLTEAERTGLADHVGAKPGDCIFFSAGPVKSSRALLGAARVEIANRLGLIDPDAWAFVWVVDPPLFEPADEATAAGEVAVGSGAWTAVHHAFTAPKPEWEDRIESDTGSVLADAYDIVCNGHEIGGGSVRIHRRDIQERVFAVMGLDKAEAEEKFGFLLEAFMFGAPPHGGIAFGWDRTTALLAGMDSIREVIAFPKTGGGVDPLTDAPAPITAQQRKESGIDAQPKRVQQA
# [4] = molecular target: Sialic acid-binding Ig-like lectin 9 (Homo sapiens) (UniProt Q9Y336); assay: Hs-Siglec9 ALPHAscreen SOP 20170721; details: 10 µM
# Trypanosoma cruzi = assay: Trypanosoma cruzi phosphomannomutase and mannose-1-phosphate guanylyltransferase assay; assay type: functional; details: 10 µM
# [5] = molecular target: T3, Arginase-2, mitochondrial (Homo sapiens) (UniProt P78540); assay: in vitro enzyme assay to detect the production of urea directly proportional to the activity of Arginase II; assay type: functional; details: 33.3 µM; further: in the data most compounds retested in dose-response had high values
# T3 sequence (whole entry): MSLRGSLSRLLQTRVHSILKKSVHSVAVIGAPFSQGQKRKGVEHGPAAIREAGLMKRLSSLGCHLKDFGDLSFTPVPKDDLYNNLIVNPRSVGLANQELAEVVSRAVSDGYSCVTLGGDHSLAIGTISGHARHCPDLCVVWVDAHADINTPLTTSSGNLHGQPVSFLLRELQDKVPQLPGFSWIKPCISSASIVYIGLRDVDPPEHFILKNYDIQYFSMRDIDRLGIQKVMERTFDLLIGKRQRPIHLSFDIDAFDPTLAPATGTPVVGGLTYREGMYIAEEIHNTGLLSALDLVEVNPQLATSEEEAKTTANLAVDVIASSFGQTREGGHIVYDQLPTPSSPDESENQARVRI
# [6] = molecular target: T4, Proteasome subunit beta (Trypanosoma cruzi) (UniProt O96673); assay: Trypanosoma cruzi proteasome chymotrypsin-like activity (TcProtChymo) assay.; further: in the data most compounds retested in dose-response had high values; assay type: functional; details: 9.37 µM
# T4 sequence (whole entry): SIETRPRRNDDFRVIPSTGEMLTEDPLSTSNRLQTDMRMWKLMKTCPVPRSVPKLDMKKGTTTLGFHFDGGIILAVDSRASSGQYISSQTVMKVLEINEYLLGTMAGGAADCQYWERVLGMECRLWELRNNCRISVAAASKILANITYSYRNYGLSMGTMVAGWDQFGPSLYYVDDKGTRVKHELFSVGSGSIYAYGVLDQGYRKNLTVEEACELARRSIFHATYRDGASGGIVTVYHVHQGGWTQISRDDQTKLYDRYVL
# Homo sapiens = organism: Homo sapiens; assay: To identify inhibition of the IFN signalling (Jak-Stat) pathway via expression of an eGFP reporter gene under the control of an IFN-stimulated response element (ISRE) containing MxA promoter.; assay type: functional; details: 30 µM
# [7] = molecular target: Shiga toxin 2 (Escherichia coli O157:H7) (UniProt P09385+P09386); assay: E. coli 0.157:H7 Shiga Toxin SOP - stx2 screening assay; assay type: functional; details: 30 µM
# [8] = molecular target: T5, Tyrosyl-tRNA synthetase, putative (Trypanosoma cruzi (strain CL Brener)) (UniProt Q4DSP6); assay: Trypanosoma cruzi tyrosyl tRNA synthetase (TcYRS) _High Tyrosine SOP; assay type: functional; details: 30 µM; further: in the data most compounds retested in dose-response had high values
# T5 sequence (whole entry): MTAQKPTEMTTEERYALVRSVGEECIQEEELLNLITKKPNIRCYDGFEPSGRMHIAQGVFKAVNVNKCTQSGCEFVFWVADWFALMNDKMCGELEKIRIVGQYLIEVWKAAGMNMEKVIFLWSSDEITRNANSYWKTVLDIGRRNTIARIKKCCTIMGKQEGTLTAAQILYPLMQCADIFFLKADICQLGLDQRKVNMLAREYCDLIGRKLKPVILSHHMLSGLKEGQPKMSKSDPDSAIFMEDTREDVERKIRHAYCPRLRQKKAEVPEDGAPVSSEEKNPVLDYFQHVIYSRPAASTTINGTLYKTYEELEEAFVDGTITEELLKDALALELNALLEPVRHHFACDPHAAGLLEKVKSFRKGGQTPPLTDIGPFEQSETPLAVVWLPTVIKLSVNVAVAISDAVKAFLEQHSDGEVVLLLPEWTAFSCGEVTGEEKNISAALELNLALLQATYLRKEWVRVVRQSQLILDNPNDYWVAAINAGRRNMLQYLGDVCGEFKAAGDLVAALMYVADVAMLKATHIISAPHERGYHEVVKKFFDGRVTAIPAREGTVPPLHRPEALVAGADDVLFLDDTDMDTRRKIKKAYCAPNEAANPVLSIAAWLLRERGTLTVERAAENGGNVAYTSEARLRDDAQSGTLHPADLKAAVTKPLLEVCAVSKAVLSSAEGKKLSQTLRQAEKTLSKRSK
# [9] = molecular target: T5, Tyrosyl-tRNA synthetase, putative (Trypanosoma cruzi (strain CL Brener)); assay: Trypanosoma cruzi tyrosyl tRNA synthetase (TcYRS) SOP; assay type: functional; details: 30 µM
# [10] = molecular target: Chromo domain-containing protein 1 (Saccharomyces cerevisiae (strain ATCC 204508 / S288c) (Baker's yeast)) (UniProt P32657); assay: ScCHD-1 Enzyme Inhibition Assay; assay type: functional; details: 30 µM; further: in the data most compounds retested in dose-response had high values
# Chromo domain-containing protein 1 (Saccharomyces cerevisiae (strain ATCC 204508 / S288c) (Baker's yeast)), sequence (P32657 whole entry, the tested form may be a part): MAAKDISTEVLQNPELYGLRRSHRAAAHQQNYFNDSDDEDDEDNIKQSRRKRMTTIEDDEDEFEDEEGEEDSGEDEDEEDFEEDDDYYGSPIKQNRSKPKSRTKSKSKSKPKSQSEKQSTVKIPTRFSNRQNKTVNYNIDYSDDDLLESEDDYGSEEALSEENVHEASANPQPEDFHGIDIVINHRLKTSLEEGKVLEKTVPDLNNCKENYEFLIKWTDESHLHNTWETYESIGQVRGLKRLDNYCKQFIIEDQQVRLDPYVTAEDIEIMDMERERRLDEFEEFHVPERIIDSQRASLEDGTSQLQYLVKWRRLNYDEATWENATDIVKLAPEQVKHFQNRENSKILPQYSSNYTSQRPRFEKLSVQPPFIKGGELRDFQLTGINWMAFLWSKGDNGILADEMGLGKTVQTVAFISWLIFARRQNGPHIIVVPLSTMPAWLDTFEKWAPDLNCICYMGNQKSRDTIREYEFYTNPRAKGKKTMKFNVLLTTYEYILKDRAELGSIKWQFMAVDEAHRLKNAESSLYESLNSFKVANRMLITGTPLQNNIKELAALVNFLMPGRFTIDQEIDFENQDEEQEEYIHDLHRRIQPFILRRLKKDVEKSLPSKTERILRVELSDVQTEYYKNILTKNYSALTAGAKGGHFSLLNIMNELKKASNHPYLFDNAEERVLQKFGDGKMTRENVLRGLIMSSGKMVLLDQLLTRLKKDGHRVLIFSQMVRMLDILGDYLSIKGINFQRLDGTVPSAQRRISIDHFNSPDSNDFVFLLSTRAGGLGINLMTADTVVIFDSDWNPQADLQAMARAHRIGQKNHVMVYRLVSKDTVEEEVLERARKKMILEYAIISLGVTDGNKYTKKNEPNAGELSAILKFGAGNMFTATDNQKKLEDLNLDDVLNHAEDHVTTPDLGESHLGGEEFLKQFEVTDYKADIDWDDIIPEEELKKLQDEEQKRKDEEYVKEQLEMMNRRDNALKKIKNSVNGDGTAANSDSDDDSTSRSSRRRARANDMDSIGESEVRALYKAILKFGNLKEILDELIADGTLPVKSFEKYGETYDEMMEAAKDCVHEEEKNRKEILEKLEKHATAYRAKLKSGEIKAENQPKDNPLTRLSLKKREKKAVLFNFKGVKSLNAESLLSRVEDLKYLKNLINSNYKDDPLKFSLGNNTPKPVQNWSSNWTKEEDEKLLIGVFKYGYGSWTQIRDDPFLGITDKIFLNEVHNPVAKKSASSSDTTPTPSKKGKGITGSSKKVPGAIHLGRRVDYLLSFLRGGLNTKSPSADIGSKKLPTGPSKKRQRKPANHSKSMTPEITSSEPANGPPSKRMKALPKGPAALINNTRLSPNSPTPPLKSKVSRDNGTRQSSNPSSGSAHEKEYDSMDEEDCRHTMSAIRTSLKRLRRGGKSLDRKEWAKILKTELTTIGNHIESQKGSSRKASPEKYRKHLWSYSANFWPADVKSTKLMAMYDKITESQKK
# Protein translocase subunit SecA (Escherichia coli (strain K12)), sequence (P10408 whole entry): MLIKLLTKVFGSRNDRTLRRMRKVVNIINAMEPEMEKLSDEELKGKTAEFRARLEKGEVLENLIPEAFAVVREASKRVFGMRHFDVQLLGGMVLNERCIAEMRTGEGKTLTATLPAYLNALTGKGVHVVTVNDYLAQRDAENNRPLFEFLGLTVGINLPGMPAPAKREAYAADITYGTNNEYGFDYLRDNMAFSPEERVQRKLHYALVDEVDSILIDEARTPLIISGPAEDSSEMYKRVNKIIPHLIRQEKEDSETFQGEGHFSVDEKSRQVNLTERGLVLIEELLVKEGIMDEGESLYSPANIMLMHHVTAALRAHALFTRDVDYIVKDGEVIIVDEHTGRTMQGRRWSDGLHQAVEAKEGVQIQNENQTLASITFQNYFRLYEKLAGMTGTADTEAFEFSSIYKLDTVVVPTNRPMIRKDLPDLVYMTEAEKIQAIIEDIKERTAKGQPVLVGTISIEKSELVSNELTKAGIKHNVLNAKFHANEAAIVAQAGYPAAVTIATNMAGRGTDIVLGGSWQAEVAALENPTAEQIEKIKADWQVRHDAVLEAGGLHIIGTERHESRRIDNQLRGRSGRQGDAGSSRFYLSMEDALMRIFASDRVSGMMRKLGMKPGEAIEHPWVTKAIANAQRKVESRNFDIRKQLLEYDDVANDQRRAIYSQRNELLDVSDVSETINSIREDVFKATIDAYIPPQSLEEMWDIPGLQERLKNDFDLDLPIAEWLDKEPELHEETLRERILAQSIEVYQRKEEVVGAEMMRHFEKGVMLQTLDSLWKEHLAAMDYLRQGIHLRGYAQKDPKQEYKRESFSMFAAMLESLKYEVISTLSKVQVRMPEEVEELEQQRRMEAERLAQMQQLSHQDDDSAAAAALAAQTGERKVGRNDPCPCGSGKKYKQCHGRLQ
# Sialic acid-binding Ig-like lectin 9 (Homo sapiens), sequence (Q9Y336 whole entry): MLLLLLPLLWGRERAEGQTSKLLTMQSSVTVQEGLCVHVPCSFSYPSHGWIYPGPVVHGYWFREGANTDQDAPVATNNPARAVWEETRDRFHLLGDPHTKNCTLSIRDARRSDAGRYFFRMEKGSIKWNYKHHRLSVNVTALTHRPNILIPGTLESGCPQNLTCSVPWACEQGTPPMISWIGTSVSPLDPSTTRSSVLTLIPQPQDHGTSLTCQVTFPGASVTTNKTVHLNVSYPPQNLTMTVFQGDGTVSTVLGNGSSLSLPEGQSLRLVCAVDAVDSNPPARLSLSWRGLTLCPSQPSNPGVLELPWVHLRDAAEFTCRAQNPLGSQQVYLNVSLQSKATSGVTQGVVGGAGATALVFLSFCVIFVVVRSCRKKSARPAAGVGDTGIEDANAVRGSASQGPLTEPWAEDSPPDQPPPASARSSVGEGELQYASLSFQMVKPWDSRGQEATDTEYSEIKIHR
Compound,Percent Effect [1] [%],Percent Effect [2] [%],Percent Effect [3] [%],Percent Effect [4] [%],Percent Effect (Trypanosoma cruzi) [%],Percent Effect [5] [%],Percent Effect [6] [%],Percent Effect (Homo sapiens) [%],Percent Effect [7] [%],Percent Effect [8] [%],Percent Effect [9] [%],Percent Effect [10] [%]
CCc1ccc(CN2CCN(C)c3ncccc3C2)o1,-8.73,1.3,-0.259,15.1,-1.27,-3.24,7.68,6.96,1.33,3.68,-5.13,-4.2
Cc1nn(C)c(N(C)C)c1CNC(C)Cc1c(F)cccc1F (centres undefined),-1.71,26,3.29,10.5,4.85,5.12,7.89,5.28,-17.2,6.86,23.5,-9.67
Fc1cnc(N2CCCC3(CCN(Cc4ccsc4)C3)C2)nc1 (centres undefined),-5.76,3.9,9.59,-1.26,3.02,-5.26,8.56,-2.16,-9.72,6.84,7.69,14.2
COc1ccc(C(=O)C2CCCN(Cc3ccc(C)o3)C2)c(OC)c1 (centres undefined),-3.9,-5.41,-4.91,3.98,-2.04,1.75,7.71,-5.12,-2.98,1.6,7.32,2.92
c1ccc(CN2CCC3(CC2)CCN(Cc2cccs2)C3)nc1,-3.68,11.7,1.23,-8.25,-1.31,-0.457,6.61,-11.1,-13.1,8.7,-12.5,-12
Cc1noc(C)c1CN1CCO[C@H]2CN(CC3CC3)C[C@H]21,-4.84,11.7,-1.48,9.57,4.58,3.24,18.4,2.94,-2.75,8.95,20.5,12.9
CCn1nc(CC(C)C)cc1C(=O)N1C[C@H](O)[C@@H](N2CCCCC2)C1,–,–,-2.61,–,–,–,–,–,–,–,–,–
COc1ccc(C)cc1CC(=O)N1CCN(CC(C)O)CC1 (centres undefined),-3.62,15.6,3.12,6.85,5.6,-5.53,8.07,0.0446,-20.5,4.9,18.8,-7.21
NCC1[C@H]2CN(CCc3ccccc3)C[C@@H]12 (some centres undefined),-7.01,14.3,2.14,-1.73,-4.5,-1.37,11.1,15.4,-0.684,6.76,0,-10.2
COCCNC(=O)[C@@]12CCO[C@@H]1CCN(Cc1c(C)noc1C)C2,-4.83,14.3,11.2,-7.07,1.85,3.24,8.91,-9.54,-12.8,14.2,12.8,-1.61
